Compounds without any hit were thinned out: in the full panel of roughly 83,000, 20% have a hit.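 Growth was measured after 48 h exposure to one concentration of compound in 96-well plates. Values under 10 count as active.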 Unmarked numbers belong to inactive results. Activity calls are given as the source filed them.

This assay relates to CAKI-1 renal. The experiment in a line: NCI-60 one-dose screen, 48 h (100 = growth as untreated, 0 = no growth, -100 = all killed). As to conditions: 10 µM unless noted. Here is the method: Growth inhibition of the CAKI-1 human tumor cell line is measured as a screen for anti-cancer activity. Cells are grown in 96 well plates and exposed to the test compound for 48 hours. Compounds are tested at a single concentration, which is 10^-5 M for most compounds. The reported endpoint is percent growth (GI% or GIPRCNT), where numbers from 0 - 100% represent growth inhibition, and numbers from -100% - 0 represent cell death. For example, a value of 40 represents 60% growth inhibition. A value of 0 means no net growth occurred over the course of the experiment. A value of -40 indicates 40% of cells at the beginning of the experiment died by the end of the experiment. A value of -100 means all cells are dead at the end of the experiment.
NCI-60 Human Tumor Cell Lines Screen was performed using the standard one-dose NCI protocol, which is described in more detail at https://dtp.cancer.gov/discovery_development/nci-60/default.htm.
Compounds with GIPRCNT values below 10 were considered active. Activity score was based on GIPRCNT using the following formula: […]
Score is 0 for GIPRCNT values of 100 or above, 50 for GIPRCNT values of 0, and 100 for GIPRCNT values of -100.
With `Cc1cc(N)cc(C)c1-c1c(Br)cc(N)cc1Br`, the growth is 35%.

With `O=C(CCl)Nc1ccc2c(c1)C(=O)c1ccccc1C2=O`, the growth is 0.23% (active).

On to `CC(=O)N1N=C(C2C(=O)N(C)C(=O)N(C)C2=O)CC1c1ccccc1C(=O)O` (stereo not given), for which the growth was 94.8%.

`CCSc1cnnc2ccccc12`: the growth was 95.3%.

For `Cc1cc(Nc2c3ccccc3nc3ccccc23)ccc1NS(C)(=O)=O`, the growth is 29%.

Take `CCCCOC(=O)c1cc(O)c(O)c(O)c1`: the growth is 70.5%.

Turning to `CC(=O)C1CCC2C3CC(C)=C4CC(O)CCC4(C)C3CCC12C` (stereo not given), the growth was 97.4%.

With `O=C(N/N=C/c1ccc([N+](=O)[O-])cc1)c1ccccc1Nc1ccnc(C(F)(F)F)c1`, the growth was 76.4%.

`COc1cc(C2CC(c3ccccc3)=NN2C=O)ccc1Oc1nc2c(c(=O)n(C)c(=O)n2C)n1C` (stereo not given): the growth was 79.4%.

For the compound `CN(C)CC(=O)c1ccc2cc(Br)c3ccccc3c2c1`, the growth is 75.4%.

In the case of `OC(CCCCCCCCC(O)CN1CCc2ccccc2C1)CN1CCc2ccccc2C1` (stereo not given), the growth is 92.6%.

For the compound `C[C@@H]1N=C(c2ccc3ccccc3c2)Nc2nc3ccccn3c2C1=O`, the growth is 38.5%.

On to `COc1ccc(C(=O)OC2C(OC3C(O)COC(O[C@H]4C[C@H]5[C@@H]6CC=C7C[C@@H](O)CC[C@]7(C)[C@H]6CC[C@]5(C)[C@H]4[C@H](C)C(=O)CCC(C)C)C3OC(C)=O)OCC(O)C2O)cc1` (stereo not given in full), for which the growth was -31.1% (active).

For `COc1ccc(CNc2c3ccccc3nc3ccccc23)cc1F`, the growth was 21.3%.

Turning to `O=C(Nc1ccncc1)C(=O)c1cn(S(=O)(=O)c2cccc(Cl)c2F)c2ccccc12`, the growth is 68.3%.

Consider `COc1ccc(-c2nn(C(=O)NCCN(C)C)cc2-c2ccncc2)cc1Cl`, for which the growth is 51.1%.

Regarding `C=C1C(=O)O[C@H]2[C@H]1CC/C(COC(=O)NCc1[nH]nc3ccccc13)=C\CC[C@@]1(C)O[C@@H]21`, the growth is 16.6%.

As for `c1ccc2c(N=NSc3ncnc4nc[nH]c34)c3ccccc3nc2c1`, the growth was 19.7%.

Consider `CCN1C(=O)N(CC)C2C1NN=c1s/c(=C\c3ccc(Br)cc3)c(=O)n12` (stereo not given), for which the growth is 23.8%.

On to `CCSCC1CC(O)(c2ccccc2)C(c2ccccc2)C(c2ccc(F)cc2)O1` (stereo not given), for which the growth was -13.5% (active).

On to `Cc1ccncc1NC=O`, for which the growth was 95.8%.

For the compound `O=[N+]([O-])c1ccc(N/N=C\c2ccc(O)cc2O)nc1`, the growth is 4.77% (active).

On to `Cc1cc2nc(CN)[nH]c2cc1C`, for which the growth is 108%.

As to `CSc1nc(N)c2[nH]c(-c3cc4ccccc4[nH]c3=O)nc2n1`, the growth is 68.9%.

On to `O=C(Nc1ccc(Br)cc1)c1ccc(Cl)c(Cl)c1`, for which the growth was 8.9% (active).

Take `COc1cc(Nc2ncccc2/C=C/C(=O)c2cc(OC)c(OC)c(OC)c2)cc(OC)c1OC`: the growth is 72%.

Take `Nc1c(N)c2ccccc2c2ccccc12`: the growth was 89%.

Take `O=C(CC(=O)C(F)(F)C(F)(F)C(F)(F)F)c1cc2ccccc2o1`: the growth was 94.8%.

Consider `S=C(S)Oc1cccc2cccnc12`, for which the growth is 91.7%.

As to `Nc1c(C(=O)Nc2ccccc2)sc2nc3c(cc12)C(=O)CCC3`, the growth is 54.7%.

Regarding `COC(=O)c1ccc2c(c1)nc(-c1ccc(Cl)cc1)n2-c1cc(C(C)(C)C)[nH]n1`, the growth is 50.4%.

Turning to `COc1nccc2c(Sc3ccccc3)nc(N)nc12`, the growth is 106%.

On to `Clc1ccc(C2=NN[C@H](c3cn(-c4ccccc4)nc3-c3ccccc3)C2)cc1`, for which the growth is 19.6%.

As to `NC(N)=N/N=C/c1ccc(Cl)cc1`, the growth was 34%.

For the compound `COc1cc(-c2nn(C(=O)NCCN3CCN(C)CC3)cc2-c2ccncc2)ccc1Cl`, the growth is 79.7%.

`Cc1nn(-c2ccccc2)c2nc3c(nc12)C1=NCCN1C(c1ccc(Cl)cc1)N3` (stereo not given): the growth was 82.6%.

For `COc1ccccc1CNCCCN1C(=O)c2ccc3c4c(ccc(c24)C1=O)C(=O)N(CCCNCCCN)C3=O`, the growth was 31.9%.

On to `COc1ccc2nc(C)cc(Sc3nc4ccccc4s3)c2c1`, for which the growth was -41.8% (active).

Regarding `CC1CCCN(CCCCOc2ccc(-c3ccc(C#N)cc3)cc2)C1` (stereo not given), the growth was 98.7%.

On to `CCOC(=O)C(CCCCC(NC(C)=O)(C(=O)OCC)C(=O)OCC)(NC(C)=O)C(=O)OCC`, for which the growth was 104%.
